Source: PubChem BioAssay AID651718 (The Scripps Research Institute Molecular Screening Center, 2012)
Out of some 360,000 compounds screened, about 2,700 (0.75%) were called active. Cut-off read from the data, not from the text of the source: active = inhibition above about 4.5%; inactive = the rest. The sample as a whole holds a higher share of actives than the screen did.

System: Methionine sulfoxide reductase A (Bos taurus)
Test: bovine MsrA enzyme inhibitors, primary screen, biochemical, absorbance, HTS (AID 651718);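 note: 0% = vehicle wells with enzyme and 100% = reference inhibitor wells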
Details: purified bovine MsrA, absorbance read-out; at 15.5 µM; hits give high values

inhibition, active:
COc1ccc(C2/C(=C(/O)c3ccccc3)C(=O)C(=O)N2C)c(OC)c1 (stereo not drawn) 4.89%
Cc1c(C(=O)N2CCCc3ccccc32)oc2ccccc12 10.3%
CCN(CC)c1ccc(/C=N/NC(=O)CNC(=O)c2cccs2)cc1 4.8%
COc1ccc(/C=C/C(=O)NC(=S)N2CCCC(C(N)=O)C2)cc1 (stereo not drawn) 5.75%
CCOC(=O)C/C(C)=N\Nc1ccc([N+](=O)[O-])cc1[N+](=O)[O-] 12.8%
COc1cc(C2C(C(=O)c3sc(C)nc3C)=C(O)C(=O)N2CCN(C)C)cc(OC)c1OC (stereo not drawn) 18.4%
Cc1ccc(Cl)cc1-c1ccc(/C=N/n2cnnc2)o1 4.94%
O=C(O)c1cccc(NC(=S)N/N=C/c2c[nH]c3ccccc23)c1 5.25%
Cc1c(C=O)c2ccccn2c1C(=O)c1ccncc1 4.76%
O=Cc1cn(-c2ccccc2)nc1-c1ccccn1 9.1%
CCN(CC)c1ccc(/C=N/NC(=O)CNC(=O)c2cccnc2)cc1 4.63%
Cc1ccc(N2C(=O)CN=C2Nc2nc(C)cc(C)n2)cc1 6.56%
O=C(N/N=C/C=C/c1ccco1)c1cccs1 5.18%
CCOC(=O)C(C)n1cnc2scc(-c3ccc(C)c(C)c3)c2c1=O (stereo not drawn) 8.45%
CCOc1cc(/C=N/NC(=O)c2c(C)nc3ccc(Cl)cn23)ccc1O 6.4%

inhibition, inactive:
COc1ccc(CN2CCNC(=O)C2CC(=O)N(C)Cc2ccccn2)cc1OC (stereo not drawn) -0.62%
CCC(Cc1ccccc1)NS(=O)(=O)c1ccc2c(c1)NC(=O)CS2 (stereo not drawn) -0.21%
CC(=NNC(=O)c1ccc2nc[nH]c2c1)c1ccc(Br)cc1 -0.04%
Cc1nnsc1C(=O)N/N=C/c1cccc(C(F)(F)F)c1 -1.17%
CC(C)OCCCNC(=S)N1CCC(C(=O)c2ccc3c(c2)OCCO3)CC1 -0.4%
C=CCN1C(=O)N(Cc2ccccc2)c2ccccc2S1(=O)=O 3.26%
CC(=O)c1ccccc1OCc1ccc(C(=O)c2ccccc2)cc1 0.66%
CC(=O)Nc1cccc(OCC(=O)/C=C2\N(C)c3ccccc3C2(C)C)c1 3.18%
Cc1cccc(-n2c(N)c(C(=O)N3CCN(C)CC3)sc2=S)c1 2.37%
COCCCNC(=O)C[C@H]1C[C@@]2(C(=O)OC)C(=C[C@H](C(C)(C)C)O[C@@H]2C)N(Cc2ccc3c(c2)OCO3)C1=O -0.56%
Nc1nc2c(ncn2[C@@H]2O[C@H](C(=O)N[C@@H](Cc3ccccc3)C(=O)NCc3ccccc3)[C@@H](O)[C@H]2O)c(=O)[nH]1 -0.25%
COC(=O)C1=C(C)N(Cc2cccc(C(F)(F)F)c2)C(=NCc2ccccc2)NC1c1ccc(Cl)cc1 (stereo not drawn) -1.08%
CC(C)CNc1cccc2c1S(=O)(=O)N[C@H](C)CO2 0.24%
CCOc1cccc(NC(=O)Cn2nc(-c3ccc4c(c3)OCCO4)ccc2=O)c1 -0.18%
CCOC(=O)C(C)n1cnc2c(nnn2-c2ccc(F)cc2)c1=O (stereo not drawn) -0.86%
COCCN(C(=O)C(C)C)c1nnc(-c2ccc(C(C)(C)C)cc2)s1 -0.05%
COc1ccc(/C=C2/CCCc3ccccc3C2=O)cc1 0.69%
O=C(COc1cc(Cl)c(Cl)cc1Cl)NCCc1ccccn1 -0.1%
CC(=O)Nc1ccc(S(=O)(=O)N(C)c2ccc(OCC(=O)OCC(=O)N3CCCCC3)cc2)cc1 -0.39%
CCc1ccc2c(c1)NC(=O)C2(C)Cc1ccc(OC(F)(F)F)cc1 (stereo not drawn) 1.57%
COC(=O)Cc1nnn2c1[C@H](C)[C@@H](OC)c1cc(Br)ccc1-2 0.56%
Cc1c(C)n2c(SCC(=O)N3CCCC3)nnc2[nH]c1=O -0.57%
COC(=O)c1cc2c(c3c4ccccc4n(S(=O)(=O)c4cccc(C)c4)c13)C(=O)N(Cc1ccccc1)C2 0.16%
CC[C@H](NC(=O)[C@H](Cc1ccccc1)NC(=O)[C@H]1O[C@@H](n2cnc3c(=O)[nH]c(N)nc32)[C@H](O)[C@@H]1O)c1ccccc1 0.98%
Cc1ccc(S(=O)(=O)Oc2ccc(/C=N/NC(=O)c3c(Cl)cnn3C)cc2)cc1 0.98%
Cc1cc(C)c(S(=O)(=O)NCC(c2ccc3c(c2)OCO3)N2CCOCC2)c(C)c1 (stereo not drawn) -0.85%
COC(=O)C1=C(C)N(Cc2ccc(F)cc2)C(=S)NC1c1cccc(Cl)c1 (stereo not drawn) 0%
Cc1nc(NC(=O)C(C)(C)C)sc1[N+](=O)[O-] 0.16%
CC(C)(C)OC(=O)N/N=C/c1ccc(C(=O)O)cc1 1.73%
COc1cc(/C=N/NC(=S)Nc2cccnc2)cc(OC)c1O 4.5%
O=[N+]([O-])c1ccccc1Nc1ccc(O)cc1 2.41%
O=c1[nH]c2ccc(S(=O)(=O)N3CCCC3)cc2[nH]1 -0.78%
CC(Oc1ccccc1[N+](=O)[O-])C(=O)N/N=C/c1ccoc1 (stereo not drawn) 1.1%
COc1cc(Cl)c(S(=O)(=O)n2cnc(C)c2)cc1Cl 0.89%
CCOc1cc(/C=C2\SC(N3CCCC(C)C3)=NC2=O)ccc1O (stereo not drawn) 3.02%
C/C(=N\Nc1nc2ccccc2[nH]1)c1cccs1 4.27%
CC1(C(=O)NCc2ccccc2)CN(S(C)(=O)=O)CC(=O)N1CC(F)(F)F (stereo not drawn) -0.74%
Cc1ccc(NC(=O)CC2S/C(=N/N=C3\CCCc4ccccc43)NC2=O)cc1 (stereo not drawn) -0.26%
O=C(NNC(=S)NC(=O)c1cn(-c2ccccc2)nc1-c1ccccc1)c1ccncc1 2.54%
CC1CCCCN1S(=O)(=O)c1ccc(S(=O)(=O)N(CC(=O)Nc2ccccc2)Cc2cccs2)cc1 (stereo not drawn) -0.63%
O=c1c(F)cn(C2CCCO2)c(=O)n1Cc1ccccc1Cl (stereo not drawn) 0.2%
COCc1[nH]nc2c1C(c1ccccc1)N(c1ccccc1)C2=O (stereo not drawn) 2.45%
O=C(OCc1cc2ccccc2[nH]c1=O)c1cccnc1 -0.22%
CCCOc1cccc(C(=O)NCCCNC(=O)c2cccnc2)c1 -0.09%
CCOc1ccc2ccccc2c1/C=N/NC(=O)c1c(C)cc(C)[nH]c1=O 2.01%
CC1CC(c2ccccc2)n2nc(NC(=O)c3cccs3)nc2N1 (stereo not drawn) -0.81%
CC1(C(=O)N/N=C/c2cc3c(cc2Br)OCO3)CC1(Br)Br (stereo not drawn) 2.89%
Cc1ccccc1C(=O)N[C@H](C(=O)N1CCC[C@H]1C(=O)NCc1ccccc1)C(C)C 0.08%
O=C(NCc1ccccc1)[C@H]1CCCN1C(=O)[C@@H]1CCCN1C(=O)c1ccc(Cl)cc1Cl -0.17%
COc1ccc(C2=NS(=O)(=O)N(C)C(C(=O)N(C)Cc3ccccc3)=C2)cc1 3.53%
CNC[C@H](CC1CCCCC1)NC[C@H](NCCC1CCCC1)[C@H](C)O 0.32%
Cc1ccc(Nc2cc(C)nc3c(C)ccc([N+](=O)[O-])c23)cc1 -0.67%
O=C(N/N=C/c1ccc(O)c(O)c1)C1c2ccccc2Oc2ccccc21 0.85%
Cc1cc(Cl)ccc1OCc1nc(-c2ccncc2)no1 0.44%
CCc1n[nH]c(=S)n1/N=C/c1c[nH]c2ccc(Br)cc12 0.05%
CCc1nc2ccc(C(=O)N3CCN(c4cccc(Cl)c4)CC3)cc2nc1CC 0.35%
CC(C)Cc1oc(C(=O)O)cc1CN -1.34%
CCN(c1ccccc1)S(=O)(=O)c1ccc2[nH]c(=O)[nH]c2c1 2.53%
